# Source: paper PMC4336329 (PLoS ONE, 2015)
# The campaign covered roughly 310,000 compounds. About 14,000 (4.5%) showed an effect of 50% or more. The effect is printed as a negative number. Only a selection was taken, and strong results are over-represented in it overall.
# Molecular target: human ether-à-go-go-related gene (hERG) potassium channel (human, UniProt Q12809)
# Assay: primary screen, population patch clamp on CHO cells stably expressing hERG; higher = less effect of the substance
# 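Further: peak tail current of the secondary pulse compared with the same well before compound.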
# Sequence of human ether-à-go-go-related gene (hERG) potassium channel (Q12809 whole entry, looked up): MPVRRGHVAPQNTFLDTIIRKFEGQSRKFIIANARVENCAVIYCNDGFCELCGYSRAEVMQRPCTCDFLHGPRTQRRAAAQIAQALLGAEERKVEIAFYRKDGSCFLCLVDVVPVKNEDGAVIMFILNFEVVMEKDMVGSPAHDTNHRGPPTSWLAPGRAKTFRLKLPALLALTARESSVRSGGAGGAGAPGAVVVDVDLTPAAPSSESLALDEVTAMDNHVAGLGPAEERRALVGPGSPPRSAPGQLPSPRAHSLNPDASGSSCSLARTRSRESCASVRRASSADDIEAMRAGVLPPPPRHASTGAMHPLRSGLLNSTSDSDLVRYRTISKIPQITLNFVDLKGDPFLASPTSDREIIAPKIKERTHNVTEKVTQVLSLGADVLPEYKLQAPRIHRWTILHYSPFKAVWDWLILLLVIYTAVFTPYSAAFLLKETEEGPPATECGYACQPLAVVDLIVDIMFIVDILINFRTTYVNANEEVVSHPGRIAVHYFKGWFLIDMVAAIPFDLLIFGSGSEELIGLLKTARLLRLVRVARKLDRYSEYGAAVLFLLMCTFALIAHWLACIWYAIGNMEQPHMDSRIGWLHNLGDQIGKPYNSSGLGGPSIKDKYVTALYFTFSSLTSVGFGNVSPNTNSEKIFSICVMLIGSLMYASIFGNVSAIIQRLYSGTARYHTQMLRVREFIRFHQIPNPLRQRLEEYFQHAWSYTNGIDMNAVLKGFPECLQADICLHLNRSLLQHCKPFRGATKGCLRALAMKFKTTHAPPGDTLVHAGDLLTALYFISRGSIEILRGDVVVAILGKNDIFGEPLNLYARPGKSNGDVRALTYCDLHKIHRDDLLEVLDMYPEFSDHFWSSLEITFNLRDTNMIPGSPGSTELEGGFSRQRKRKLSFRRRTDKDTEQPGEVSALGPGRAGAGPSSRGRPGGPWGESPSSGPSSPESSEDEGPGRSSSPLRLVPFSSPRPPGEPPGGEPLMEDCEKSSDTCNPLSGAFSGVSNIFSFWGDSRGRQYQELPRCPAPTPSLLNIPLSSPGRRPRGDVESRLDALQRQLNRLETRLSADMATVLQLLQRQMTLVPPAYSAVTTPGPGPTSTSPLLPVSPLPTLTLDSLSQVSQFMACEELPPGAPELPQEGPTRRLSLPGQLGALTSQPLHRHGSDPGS
row,Compound,"hERG current change (%, negative = inhibition) at 10uM [%]"
1,CCOC(=O)C1CCCN(CCC(=O)Nc2ccccc2C)C1.Cl (centres unmarked),12.5
2,CCCCn1c2c(c(=O)n(C)c1=O)C(CC(=O)OCC(=O)Nc1cccc(C(F)(F)F)c1)C(=O)N2 (centres unmarked),-5.56
3,O=C(Nc1cccnc1Cl)c1cc([N+](=O)[O-])ccc1Cl,9.09
4,O=c1c2ccccc2nnn1CSc1nnc(-c2cccs2)n1Cc1ccccc1,-62.6
5,Cc1nn(C)cc1C(C)NC(=O)c1cc(COc2cccc3cnccc23)on1 (centres unmarked),13.9
6,CC(C)CNC(=O)C1CCN(Cc2ccc(OCc3ccccc3)cc2)CC1.O=C(O)C(=O)O,-77.1
7,COc1cccc(-n2c(Cc3cc(=O)[nH]c(=O)[nH]3)nnc2SCc2cccc(C(F)(F)F)c2)c1,15.8
8,Cc1cccc(NC(=O)C2CCN(c3ncnc4c3nc3n4CCCCC3)CC2)n1,-29.5
9,O=C(Nc1ccccc1)c1c(O)[nH]c(=O)[nH]c1=O,8.67
10,Cc1ccc(S(=O)(=O)N(C)C)cc1NC(=S)NNC(=O)C1CC1,-54.6
11,O=C(Nc1ccc(S(=O)(=O)Nc2ccccn2)cc1)c1ccc(Cl)cc1Cl,2.92
12,CCOc1ccc(CN2CCN(CC(O)Cn3c4ccccc4c4ccccc43)CC2)cc1 (centres unmarked),-70.9
13,Cc1occc1-c1nnc(SCC(=O)Nc2c(F)cccc2F)n1C,-7.23
14,Cc1csc(Sc2ccc([N+](=O)[O-])cc2C(=O)OCC(=O)NC2CCCC(C)C2C)n1 (centres unmarked),-26.2
15,Cc1nc(NC(CC(C)C)C(=O)O)c2nc(C)oc2n1 (centres unmarked),-3.03
16,O=C(CCN1C(=O)c2ccccc2S1(=O)=O)N1CCN(c2ccccc2F)CC1,-5.02
17,CC(=O)Nc1ccc(C(=O)COC(=O)CCc2ccccc2)c(F)c1,-2.03
18,COC(=O)c1ccc(NC(=S)N2CCN(C(=O)c3ccco3)CC2)cc1,-4.94
19,Cc1cc(C)c2nc(N3CCN(C(=O)c4ccco4)CC3)sc2c1,-28.5
20,CN1CCN(c2ccc(S(=O)(=O)N3CCCCC3)cc2NC(=O)COc2cccc(Cl)c2)CC1,-49.1
21,CC(=O)N1CCN(S(=O)(=O)c2cccc(C(=O)N(Cc3ccccc3)c3cccc(C)c3)c2)CC1,-27.4

row,Compound,"hERG current change (%, negative = inhibition) at 10uM [%]"
1,COc1ccc(CCC(C)NCC2CCCCC2)cc1 (centres unmarked),-14.9
2,CC1(C)Cc2nc3oc4c(NCc5ccccc5)ncnc4c3cc2CO1,-10.7
3,CC1CC(=O)N(CC(=O)Nc2cccc(F)c2)c2ccccc2S1(=O)=O (centres unmarked),-4.3
4,COc1ccc2cc(-c3ccccc3)c(=O)oc2c1,18
5,COC(=O)c1c(NC(=O)CCN2CCOCC2)sc2c1CCCC2,-26
6,CCCCCn1c(SCCCC)nc2c1c(=O)[nH]c(=O)n2C,-3.74
7,Cc1nc2cc(-c3cccc(F)c3)nn2c(C)c1CCC(=O)NC(C)c1ccc2c(c1)OCCO2 (centres unmarked),-44.6
8,CC(=O)Nc1ccc(CN2CCN(CC(C)C)C(CCO)C2)cc1 (centres unmarked),2.2
9,COc1cc(C2NC(=O)NC(C)=C2C(=O)OCC2CCCO2)cc(OC)c1OC (centres unmarked),18.8
10,CCCc1nc(SCC(N)=O)[nH]c(=O)c1CC,7.34
11,COc1ccccc1Nc1nc(NCC2CCCO2)c2ccccc2n1.Cl (centres unmarked),-59.6
12,Cc1cccn2c(=O)c3cc(C(=O)NCCc4ccccc4)c(=N)n(CCCn4ccnc4)c3nc12,-74.4
13,CCNc1nc2[nH]c(=O)c3c(c2s1)OC(N)=C(C#N)C3c1ccc(C)cc1 (centres unmarked),1.97
14,Cc1oc2ncnc(N)c2c1C,8.52
15,CC1(C)C(C=C(Cl)Cl)C1C(=O)Nc1ccc([N+](=O)[O-])cc1 (centres unmarked),18.9
16,COc1ccc(OC)c(CN2CCN(C(=O)c3ccco3)CC2)c1.O=C(O)C(=O)O,0.201
17,COc1cccc(NC(=O)COc2cccc(-n3cnnn3)c2)c1,-50.8
18,Cc1cc(C(=O)OCC(=O)c2ccc3c(c2)NC(=O)CO3)c2ccccc2n1,18.8
19,COC(=O)c1ccc(CN2CCC(Oc3cccc(C(=O)N4CCOCC4)c3)CC2)cc1,-22.7
20,O=C1CC(O)(C(F)(F)F)Oc2c1ccc1ccccc21 (centres unmarked),7.95
21,CC(C)CCn1c(SCCN2CCOCC2)nc2c1c(=O)[nH]c(=O)n2C,-17.7

row,Compound,"hERG current change (%, negative = inhibition) at 10uM [%]"
1,Cc1cc(N2CCN(C)CC2)nc2ccc(NC(=O)CCC(=O)NCc3ccco3)cc12,7.05
2,CCOc1cccc(CN(CC)CC2CCCN(CCc3cccc(OC)c3)C2)c1O (centres unmarked),-66.7
3,Cc1ccccc1NCc1ccc([N+](=O)[O-])s1,-38.8
4,O=C(NC1CCN(Cc2ccc(F)cc2)CC1)c1ccccc1,-50.2
5,CCOc1ccc2[nH]c3c(N4CCN(c5ccccn5)CC4)ncnc3c2c1,-59.4
6,COC(=O)C1=C(N)Oc2cc(C)[nH]c(=O)c2C1c1ccccc1OC (centres unmarked),9.48
7,Cc1ccccc1NC(=O)Cc1cn(C)c2ccccc12,15.1
8,COc1ccc([N+](=O)[O-])cc1N(CC(O)Cn1nnc2ccccc21)S(=O)(=O)c1ccc(C)cc1 (centres unmarked),-29.4
9,CCOc1ccc(OCCNC(=O)c2oc3ccccc3c2COC)cc1,-32.5
10,CN1CCN(C(=O)C2=C[C@H](C3CCCCC3)C[C@H](OCc3ccc(CO)cc3)O2)CC1,-61.7
11,CCOC(=O)CSc1nc(=O)n2ccccc2n1,13.2
12,CNC(=O)c1cc2cc(Cc3ccccc3Cl)ccc2oc1=O,1.75
13,COc1ccccc1N(Cc1ccccc1)S(=O)(=O)c1cccc(C(=O)O)c1,10.9
14,COc1cc(OC)cc(C(=O)O/N=C(\N)c2ccccn2)c1,7.21
15,COc1ccc(OCC(=O)N2CCCC(N3CCN(c4ccccc4C)CC3)C2)cc1 (centres unmarked),-85.9
16,CC(=O)c1cccc(NS(=O)(=O)c2cc3c(cc2C)N(C(C)=O)CCO3)c1,14.3
17,Nn1c(SCC(=O)NC(=O)Nc2ccc3c(c2)OCCO3)nnc1C1CC1,14.3
18,COc1cccc(OCCNC(=O)c2cccc(OC)c2)c1,-1.4
19,CCCCCCSc1ccc([C@@H]2[C@H]3C(=O)N(CC)C(=O)[C@H]3[C@]3(C(=O)OC)CCCN23)cc1.O=C(O)C(F)(F)F,-7.59
20,Cn1cc(/C=C(\NC(=O)c2ccccc2Cl)C(=O)NCCCn2ccnc2)c2ccccc21,8.3
